Reference: PubChem BioAssay AID1117319 (Southern Research Institute, 2015)
Hit rate of the full screen: of about 260,000 compounds, about 1,500 (0.58%) were called active. Not shown: some 5% with an inconclusive outcome.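 How the source made its calls: active means inhibition above a set limit at one or more doses, reproduced on every date tested; inconclusive means results disagree between test dates, or hit never tested in dose response; inactive means the rest.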 Not all results are given here. Entries with a potency or affinity are not part of this list.

target: Virion infectivity factor (Human immunodeficiency virus type 1 group M subtype B (isolate BH10)) + Virion infectivity factor (Human immunodeficiency virus type 1 group M subtype B (isolate BRU/LAI)) + Virion infectivity factor (Human immunodeficiency virus type 1 group M subtype B (isolate PCV12)) + Virion infectivity factor (Human immunodeficiency virus type 1 group M subtype B (isolate HXB2)) + DNA dC->dU-editing enzyme APOBEC-3G (Homo sapiens) (UniProt P69720+P69721+P69722+P69723+Q9HC16); test: HIV-1 Vif–A3G interaction blockers – biochemical, TR-FRET, GST-Vif 1-94, biotin-A3G peptide, dose response retest, primary screen (AID 1117319); conditions: TR-FRET GST-Vif / biotin-A3G peptide binding; active compounds read high;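 further: Vif residues 1-94 fused to GST binding biotinylated APOBEC3G peptide 110-148; 0% = full assay without inhibitor and 100% = GST in place of GST-Vif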

inhibition, inactive:
CCCOC(=O)c1ccc(NC(=O)c2ccccc2[N+](=O)[O-])cc1 -4.31%
CCN(CC)S(=O)(=O)c1ccc(C(=O)OC2CCCCC2CN(C)C)cc1 (stereo unspecified) -1.05%
COc1ccc(CCNS(=O)(=O)CCNC(=O)c2ccccc2)cc1 -6.03%
CC(/C=C/c1ccc(C)o1)=C\C(=O)O 2.74%
CC(/C=C/c1ccc(Cl)o1)=C\C(=O)O 27.4%
O=C1C2C3CCC(C3)C2C(=O)N1CNc1ccccc1 (stereo unspecified) -1.35%
Cc1ccc2[nH]c(=O)c(CN(C(=O)c3cccc([N+](=O)[O-])c3)C(C)(C)C)cc2c1 -6%
CN(Cc1ccccc1)S(=O)(=O)c1ccc(Cl)c(C(=O)NCCCN2CCOCC2)c1 -5.26%
CC1(OC(=O)CCc2ccccc2)C(=O)C=C2C=C(c3ccc(C#N)cc3)N(C(CO)CO)C=C2C1=O (stereo unspecified) 0.31%
CC(C)CN1C=C2C(=O)C(C)(OC(=O)C3CCCC3)C(=O)C=C2C=C1c1ccsc1 (stereo unspecified) 28.7%
CC1(OC(=O)C2CCCC2)C(=O)C=C2C=C(c3ccsc3)N(C(CO)CO)C=C2C1=O (stereo unspecified) 15.2%
CC1(OC(=O)CCc2ccccc2)C(=O)C=C2C=C(c3ccc(C#N)cc3)N(CC3CC3)C=C2C1=O (stereo unspecified) -1.42%
COc1ccc(-c2ccc(SCC(=O)N3CCOCC3)nn2)cc1OC 2.85%
COc1ccccc1OCCCC(=O)Nc1nnc(C2CCCO2)s1 (stereo unspecified) -0.39%
Cc1n[nH]c(=S)n(/N=C/c2cccs2)c1=O -1.81%
Cc1nn2c(=S)[nH]nc2[nH]c1=O 14.1%
COC(=O)[C@H]1C[C@@H]1[C@H](NC(=O)OCc1ccccc1)c1ccccc1 -8.43%
COC(=O)[C@H]1C[C@@H]1[C@H](NC(=O)[C@H]1C[C@@H]1[C@H](NC(=O)OCc1ccccc1)c1ccccc1)c1ccccc1 25.9%
Cc1ccc2cc3cc(C(=O)NCCCN4CCCC4)oc3nc2c1 -1.36%
O=C(O)C1=NN(c2ccccc2)C(=O)C1 13.7%
CC1=NN(c2cc(Cl)c(S(=O)(=O)O)cc2Cl)C(=O)C1 8.79%
COCCCn1c(SCC(N)=O)nnc1-c1ccccc1 2.76%
C=CCN1C(=O)/C(=C/c2ccsc2)SC1=S 21.3%
COc1ccc(CN(CC(=O)NC2CCCC2)C(=O)c2onc(C(N)=O)c2N)cc1 30.2%
COc1cccc(CN2C(=O)CN(C3CCCCC3)C(=O)C2c2ccc(F)cc2)c1 (stereo unspecified) 1.82%
Cc1ccc(OC(=O)c2cccnc2)cc1 -1.57%
CC1=CC(C)(C)Nc2ccc(OC(=O)CN3C(=O)c4ccccc4C3=O)cc21 19.2%
CC1=CC(C)(C)Nc2ccc(OC(=O)CCN3C(=O)c4ccccc4C3=O)cc21 3.55%
CC1=CC(C)(C)Nc2ccc(OC(=O)c3ccco3)cc21 16.4%
CC(Oc1ccccc1F)C(=O)/C=C/N(C)C (stereo unspecified) 5.44%
O=C(Nc1ccc(Oc2ccccc2)nc1)C1CCCCN1Cc1ccco1 (stereo unspecified) 9.99%
O=C(Nc1cccnc1)c1ccc(S(=O)(=O)c2ccccc2)cc1 -0.77%
O=C(NCc1ccccc1)C(=O)NCC1OCCCN1S(=O)(=O)c1cccs1 (stereo unspecified) -3.27%
NC(=O)Nn1c(CCC(=O)O)ccc1-c1ccc(Cl)cc1 3.68%
NC(=O)Nn1c(CCC(=O)O)ccc1-c1ccc(F)cc1 4.46%
Cc1nc(-c2cc(C#N)c(Sc3cccc(C(F)(F)F)c3)nc2C)cs1 -11.1%
COCCN(C(=O)COC(=O)c1cc2ccccc2cc1O)c1c(N)n(Cc2ccccc2)c(=O)[nH]c1=O 0.53%
CCOc1ccc(C(=O)Nc2ccc(N3CCCC3)cc2)cc1 -1.32%
CCOc1c(Cl)cc(CNc2ccc(N3CCCC3)cc2)cc1OC -0.34%
Cc1ccc2cc(CN(CCN(C)C)C(=S)Nc3ccccc3)c(=O)[nH]c2c1C 17%
CCOc1ccc(C2CC(=O)NC(SC)=C2C#N)cc1 (stereo unspecified) -1.81%
CS/C(=N\S(=O)(=O)c1cccs1)Nc1ccc(Cl)cc1 3.6%
COc1ccc(C2C(C(=O)Nc3ccc(F)cc3)=C(C)Nc3nc(CCCO)nn32)cc1 (stereo unspecified) -0.37%
COc1ccc(OC)c(C2C(C(=O)Nc3ccccc3OC)=C(C)Nc3nc(CCCO)nn32)c1 (stereo unspecified) 18.4%
Nc1ccc(C(=O)N(CCO)CCO)cc1 2.26%
OCCN(CCO)c1ccc2ccccc2c1 9.83%
CN(CC(=O)Nc1ccc(F)cc1)C(=O)C1CCCC1 -2.12%
O=c1c2c3c(sc2n(CCN2CCCCC2)c(=O)n1Cc1ccco1)CCCCC3 30.5%
O=C(Cn1c(=O)n(Cc2ccco2)c(=O)c2c3c(sc21)CCCC3)Nc1ccccc1 -1.14%
FC(F)(F)c1cnc(Oc2ccc(-c3nnco3)cc2)c(Cl)c1 -4.28%
Oc1ccc(Br)cc1/C=N/n1c(COc2ccccc2)n[nH]c1=S 23.7%
Cc1ccc(S(=O)(=O)Cc2ccc(C(=O)NCc3cccs3)o2)cc1 2.29%
CSc1ccccc1NC(=O)c1cccnc1 -0.88%
CCN=c1scc(C)n1/N=C/c1cc(Br)c(O)c(OC)c1 10.6%
CCN=c1scc(C)n1/N=C/c1ccsc1 24.1%
CN=c1scc(C)n1/N=C/c1cc(Br)c(O)c(Br)c1 27.7%
CN=c1scc(C)n1/N=C/c1ccc(O)cc1 3.18%
C=C(C)CN=c1scc(C)n1/N=C/c1ccco1 7.84%
CN=c1scc(C)n1/N=C/c1ccc(O)cc1O 6.79%
O=C(Oc1coc(CSc2ncccn2)cc1=O)c1cccc([N+](=O)[O-])c1 -1.78%
O=C(Cc1ccccc1[N+](=O)[O-])NCC(=O)c1ccc2c(c1)OCO2 -9.24%
